In PubChem BioAssay (EPA / NIEHS):
Active and inactive are the calls of the source. How the source made its calls: active means hit-call score of the fitted dose curve at least 0.9, where 1 is the maximum; inactive means score below 0.9.

read-out: Matrix Metallopeptidase 9 (MMP9), MMP9 (gene 4318); assay: BSK_BE3C_MMP9: BioMAP Diversity Plus: BE3C Assay for Matrix Metallopeptidase 9 (MMP9) Biomarker Activity (AID 2284283); conditions: primary human bronchial epithelial cells
Procedure: BSK_BE3C is a cell-based, multiplexed-readout assay that uses bronchial epithelial cell, a human lung primary cell, with measurements taken at 24 hours after chemical dosing in a 96-well plate.BSK_BE3C_MMP9 is an assay component measured in the BSK_BE3C assay. It measures MMP-9 antibody related to regulation of gene expression using ELISA technology.Data from the assay component BSK_BE3C_MMP9 was analyzed at the endpoint, BSK_BE3C_MMP9, in the positive analysis fitting direction relative to DMSO as the negative control and baseline of activity. Using a type of binding reporter, gain or loss-of-signal activity can be used to understand protein changes. To generalize the intended target to other relatable targets, this assay endpoint is annotated to the 'protease' intended target family, where the subfamily is 'matrix metalloproteinase'.
The levels of cell surface (or secreted, indicated by the prefix "s") biomarker endpoints were measured by ELISA. Overt cytotoxicity to cells in confluent adherent cultures (all systems other than the BT system) was assessed by measuring total protein levels using sulforhodamine B (SRB) staining in parallel cultures at the time of biomarker measurements, indicated as SRB endpoints. For proliferation assays for adherent cell types, individual cell types are cultured at sub-confluence and relative cell numbers quantified by SRB staining at time points optimized for each system (48 h: 3C and CASM3C systems; 72 h: BT and HDF3CGF systems; 96 h: SAg system). SRB was performed by staining cells with 0.1% SRB after fixation with 10% TCA and reading wells at 560 nm.Viability and proliferation of PBMC (T cells) was quantified by Alamar Blue reduction for the SAg and BT systems. For PBMC viability (referred to as PBMC Cytotoxicity within the assay endpoint names), cells were plated (75,000/well in a 96-well plate) and then chemical samples added for 1 h before addition of activators, SEB and TSST-1 (20 ng/mL final concentration each). Cells were incubated for 90 h. Then, Alamar Blue (20 uL/well) (Invitrogen, Cat DAL1100) was added for 6 h, and the plates were read with a fluorescence microplate reader at 546/580 nm (excitation/emission). For PBMC proliferation, cells were plated and activated as above but incubated for only 16 h prior to addition of Alamar Blue. Plates were read after 6 h.

Row | Compound | outcome
1 | FC(F)=C(F)C(F)(F)C(F)(F)C(F)(F)C(F)(F)C(F)(F)C(F)(F)F | inactive
2 | O=S(=O)(O)CCC(F)(F)C(F)(F)C(F)(F)C(F)(F)C(F)(F)C(F)(F)F | inactive
3 | OCCC(F)(F)C(F)(F)C(F)(F)C(F)(F)F | inactive
4 | C[Si](C)(C)C(F)(F)C(F)(F)C(F)(F)F | inactive
5 | NCC(F)(F)C(F)(F)C(F)(F)C(F)(F)F | inactive
6 | OC(O)(C(F)C(O)(O)C(F)(F)F)C(F)(F)F | inactive
7 | FC(F)(F)C(F)(F)C(F)(F)C(F)(F)C(F)(F)C(F)(F)I | inactive
8 | O=C(Cl)C(F)(F)C(F)(F)C(F)(F)C(=O)Cl | inactive
9 | FC(F)(F)COC(OCC(F)(F)F)OCC(F)(F)F | inactive
10 | FC(F)C(F)(F)COCC1CO1 (stereo not given) | inactive
